Source: PubChem BioAssay (Tox21)
Values joined by “and” are separate entries in the source; they are usually repeats but may differ in a detail not shown here. Equal values may be shown once. Inconclusive results are not listed. Where a call stands in place of a potency, no number is given. Values without a mark were called inactive. Active and inactive are the calls of the source. The call rests on the fitted dose curve.

target: 5-hydroxytryptamine receptor 2A (Homo sapiens) (UniProt P28223); test: 5-hydroxytryptamine receptor 2A (HTR2A) small molecule agonists, cell-based qHTS assay (AID 1963587); settings: HTR2A-CHO cells, calcium flux fluorescence, agonist mode; series mostly up to 76.8 µM; further: nearly all actives have a fitted effect of over 30% in size
Description: National Center for Advancing Translational Sciences [NCATS]
Division of Preclinical Innovation [DPI]
U.S. Environmental Protection Agency [EPA]
National Institutes of Environmental Health Sciences [NIEHS]
National Toxicology Program [NTP]
U.S. Food and Drug Administration [FDA]
The HTR2A receptor is a subtype of the 5-HT2 receptor that belongs to the serotonin receptor family and is a G protein-coupled receptor (GPCR). The HTR2A-CHO cell line stably expressing human 5-hydroxytryptamine receptor 2A (HTR2A) can be used for screening agonists of interactions between 5-HT2 and its ligands. The HTR2A-CHO calcium flux assay is a homogeneous fluorescence-based assay for detecting the intracellular calcium level using FDSS kinetic plate reader system.
HTR2A-CHO cells were dispensed at 2000 cells/3uL/well in 1536-well black-clear bottom plates using a Multidrop Dispenser. After the assay plates were incubated at a 37 C/5% CO2 incubator for 18 h, 3 uL of Dye Loading Buffer was transferred to the assay plate by a Flying Reagent Dispenser. The assay plates were incubated at 37 C for 1h. For agonist mode, 23 nL of compounds dissolved in DMSO, positive controls or DMSO only was transferred to the assay plate by a pin tool. The fluorescence intensity in the plates was measured using FDSS 7000EX kinetic plate reader for 2 min at 1 sec intervals.
Potency means the concentration at half of the fitted maximal effect.

5-hydroxytryptamine receptor 2A (Homo sapiens), sequence (P28223 whole entry, looked up): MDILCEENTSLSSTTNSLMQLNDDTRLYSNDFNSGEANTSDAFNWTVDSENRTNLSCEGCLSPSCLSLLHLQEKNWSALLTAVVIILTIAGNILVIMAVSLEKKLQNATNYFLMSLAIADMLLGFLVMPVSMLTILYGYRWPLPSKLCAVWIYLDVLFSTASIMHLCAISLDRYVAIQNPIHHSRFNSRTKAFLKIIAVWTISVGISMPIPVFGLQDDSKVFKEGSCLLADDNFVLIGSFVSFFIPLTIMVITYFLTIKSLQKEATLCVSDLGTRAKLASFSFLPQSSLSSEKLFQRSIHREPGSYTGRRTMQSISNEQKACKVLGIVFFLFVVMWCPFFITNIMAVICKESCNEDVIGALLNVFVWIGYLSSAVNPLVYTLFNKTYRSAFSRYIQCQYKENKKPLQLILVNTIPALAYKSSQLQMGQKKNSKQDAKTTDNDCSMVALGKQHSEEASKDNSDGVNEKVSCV

Row | SMILES | Potency | activation
1 | C=C(C)C(=O)OCC(O)COc1ccc(C(C)(C)c2ccc(OCC(O)COC(=O)C(=C)C)cc2)cc1 (stereo not given) | inactive | 
2 | CCCCN(CCC(=O)OCC)C(C)=O | inactive | 
3 | CCOc1ccc(C(=O)OCCN(CC)CC)cc1 | inactive | 
4 | c1cc(OCC2CO2)cc(OCC2CO2)c1 (stereo not given) | inactive | 
5 | C1C2OC2C2C1C1CC2C2OC12 (stereo not given) | inactive | 
6 | CC1CN(c2ccccc2)NC1=O (stereo not given) | inactive | 
7 | C=C1C(C)(C)[C@@]2(Cl)C(Cl)[C@]1(Cl)C(Cl)(Cl)C2(Cl)Cl (stereo not given in full) | inactive | 
8 | CCCCCCCC#N | inactive | 
9 | FC1(F)C(F)(F)C(F)(F)C2(F)C(F)(F)C(F)(F)C(F)(F)C(F)(F)C2(F)C1(F)F (stereo not given) | inactive | 
10 | N#CCCNCCC#N | inactive | 
11 | CC(C)c1ccc(O)c(C(C)C)c1 | 54.9 µM (active) | 
12 | O=C(c1ccc(O)c(O)c1)c1ccc(O)cc1O | inactive | 
13 | CCCCCOc1ccccc1/C(=C\SC)n1ccnc1 | inactive | 
14 | Cc1cc2nc3c(=O)[nH]c(=O)nc-3n(C[C@H](O)[C@H](O)[C@H](O)CO)c2cc1C | 6.1 µM (active) and 16.1 µM (active) and 11.7 µM (active) | 
15 | CN(C)c1ccncc1 | inactive | 
16 | CCCCCCOC(=O)CCCCCCCC(=O)OCCCCCC | inactive | 
17 | COC(=O)C1=C(C)NC(C)=C(C(=O)OCC(C)=O)C1c1ccccc1[N+](=O)[O-] (stereo not given) | inactive | 
18 | O=C1NCCN1 | inactive | 
19 | O=C(Nc1ccc2c(c1)Cc1ccccc1-2)C(F)(F)F | inactive | 
20 | O[C@@H](c1cc(C(F)(F)F)nc2c(C(F)(F)F)cccc12)[C@H]1CCCCN1 | 10.7 µM (active) | 

Row | SMILES | Potency | activation
21 | OCc1cc(C(O)CNCCCCCCOCCCCc2ccccc2)ccc1O (stereo not given) | inactive | 
22 | CCCNC(C)C(=O)Nc1c(C)csc1C(=O)OC (stereo not given) | inactive | 
23 | Cc1cccc(C(=O)O)c1O | inactive | 
24 | O=C1CCCCCCCCCCCCCCO1 | inactive | 
25 | CN1C(CSCC(F)(F)F)Nc2cc(Cl)c(S(N)(=O)=O)cc2S1(=O)=O (stereo not given) | inactive | 
26 | CCc1c(C)cc(N)c(CC)c1N | inactive | 
27 | CCCCOC(=O)c1ccccc1C(=O)OCC(CC)CCCC (stereo not given) | inactive | 
28 | CC(C)N(C)C | inactive | 
29 | CC1(C)CCC[C@]2(C)[C@H]3CCO[C@]3(C)CC[C@@H]12 | inactive | 
30 | Cc1ccccc1N=C(N)N=C(N)N | inactive | 
31 | COC(=O)C1=C(C)NC(C)=C(C(=O)OCCc2ccc(N3CCN(C(c4ccccc4)c4ccccc4)CC3)cc2)C1c1cccc([N+](=O)[O-])c1 (stereo not given) | inactive | 
32 | Cc1coc2ccccc2c1=O | inactive | 
33 | CCCC1CCOC(C)S1 (stereo not given) | inactive | 
34 | Cc1[nH]c(C)c(Cl)c(=O)c1Cl |  | -10% [at 15.9 µM]
35 | C/C=C/C(=O)C1=C(C)CCCC1(C)C | inactive | 
36 | CC/C(=C(/c1ccc(O)cc1)c1ccc(OCCN(C)C)cc1)c1ccccc1 | 28.8 µM (active) | 
37 | CC[N+](C)(CC)CCOC(=O)C1c2ccccc2Oc2ccccc21 | inactive | 
38 | CC(C)C[C@H](NC(=O)[C@H](Cc1ccccc1)NC(=O)c1cnccn1)B(O)O | inactive | 
39 | CC(COc1ccc(C(C)(C)C)cc1)OS(=O)OCCCl (stereo not given) | inactive | 
40 | Oc1ccccc1F | inactive | 
